Values joined by “and” are separate entries in the source; they are usually repeats but may differ in a detail not shown here. Equal values may be shown once. Screen size: about 5,500 compounds; about 2,000 (36%) were called active. Inconclusive results (about 18%) are left out. Rule as the data show it: active = normalized growth mostly below about 0.91 (no sharp cut-off); inconclusive = no clear call, values can overlap the other calls; inactive = mostly above about 0.92. The list shows a part of the results.
Assay: chemical genetic growth profiling, strain panel (AID 1159580);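 also: tested at 20 µM; growth read once vehicle control cultures reached saturation at 30 °C; 1 = growth at the plate median or of vehicle wells; lower values mean less growth of the strain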
Details: growth OD

Measured: normalized growth

CC(C)NNC(=O)c1ccncc1
inactive: S. cerevisiae deletion strains, locus YJR043C, strain POL32, hits give low values 1.01 | S. cerevisiae deletion strains, locus YJR075W, strain HOC1, hits give low values 1 | S. cerevisiae deletion strains, locus YKL068W, hits give low values 1.02 | S. cerevisiae deletion strains, locus YKL085W, strain MDH1 (second series), hits give low values 1.03 | S. cerevisiae deletion strains, locus YKL085W, strain MDH1, hits give low values 1.03 | S. cerevisiae deletion strains, locus YKL160W, strain elf1, hits give low values 1.01 | S. cerevisiae deletion strains, locus YKL190W, strain CNB1, hits give low values 1 | S. cerevisiae deletion strains, locus YKR001C, strain vps1, hits give low values 1.02 | S. cerevisiae deletion strains, locus YKR026C, strain gcn3, hits give low values 0.997 | S. cerevisiae deletion strains, locus YKR091W, strain srl3, hits give low values 1.01 | S. cerevisiae deletion strains, locus YLL001W, strain dnm1, hits give low values 1 | S. cerevisiae deletion strains, locus YLL026W, hits give low values 1.01 | S. cerevisiae deletion strains, locus YLL041C, strain sdh2, hits give low values 1.01 | S. cerevisiae deletion strains, locus YLR027C, strain aat2, hits give low values 0.996 | S. cerevisiae deletion strains, locus YLR039C, strain RIC1, hits give low values 1.02 | S. cerevisiae deletion strains, locus YLR058C, strain SHM2, hits give low values 1.01 | S. cerevisiae deletion strains, locus YLR102C, strain apc9, hits give low values 1.01 | S. cerevisiae deletion strains, locus YLR221C, strain rsa3, hits give low values 1.02 | S. cerevisiae deletion strains, locus YLR258W, strain gsy2, hits give low values 1.02 | S. cerevisiae deletion strains, locus YLR262C, strain YPT6 (second series), hits give low values 1 | S. cerevisiae deletion strains, locus YLR262C, strain YPT6, hits give low values 1.02 | S. cerevisiae deletion strains, locus YLR268W, strain sec22, hits give low values 1.03 | S. cerevisiae deletion strains, locus YLR320W, strain mms22, hits give low values 1.01 | S. cerevisiae deletion strains, locus YLR330W, strain CHS5, hits give low values 1.01 | S. cerevisiae deletion strains, locus YLR342W, strain FKS1 (second series), hits give low values 1.01 | S. cerevisiae deletion strains, locus YLR342W, strain FKS1, hits give low values 0.986 | S. cerevisiae deletion strains, locus YLR357W, strain rsc2, hits give low values 1.01 | S. cerevisiae deletion strains, locus YLR370C, strain arc18, hits give low values 1.01 | S. cerevisiae deletion strains, locus YLR371W, strain rom2, hits give low values 1 | S. cerevisiae deletion strains, locus YLR384C, strain iki3, hits give low values 0.995 | S. cerevisiae deletion strains, locus YLR418C, strain cdc73, hits give low values 1.04 | S. cerevisiae deletion strains, locus YML016C, strain PPZ1, hits give low values 1 | S. cerevisiae deletion strains, locus YML032C, strain rad52, hits give low values 1.02 | S. cerevisiae deletion strains, locus YML120C, strain ndi1, hits give low values 0.999 | S. cerevisiae deletion strains, locus YML124C, strain tub3, hits give low values 1.01 | S. cerevisiae deletion strains, locus YMR058W, strain fet3, hits give low values 1.03 | S. cerevisiae deletion strains, locus YMR078C, strain ctf18, hits give low values 1.01 | S. cerevisiae deletion strains, locus YMR125W, strain sto1, hits give low values 1.02 | S. cerevisiae deletion strains, locus YMR129W, hits give low values 1.01 | S. cerevisiae deletion strains, locus YMR205C, strain PFK2, hits give low values 1 | S. cerevisiae deletion strains, locus YMR223W, strain ubp8, hits give low values 1.02 | S. cerevisiae deletion strains, locus YMR231W, strain pep5, hits give low values 1 | S. cerevisiae deletion strains, locus YMR263W, strain SAP30, hits give low values 1.01 | S. cerevisiae deletion strains, locus YMR307W, strain GAS1, hits give low values 1.05 and 1 | S. cerevisiae deletion strains, locus YNL067W, strain RPL9B, hits give low values 1.01 | S. cerevisiae deletion strains, locus YNL071W, strain lat1, hits give low values 1.03 | S. cerevisiae deletion strains, locus YNL128W, strain TEP1, hits give low values 1.01 | S. cerevisiae deletion strains, locus YNL153C, strain GIM3, hits give low values 1.01 | S. cerevisiae deletion strains, locus YNL175C, strain NOP13, hits give low values 0.994 | S. cerevisiae deletion strains, locus YNL197C, strain WHI3, hits give low values 0.989 | S. cerevisiae deletion strains, locus YNL209W, strain ssb2, hits give low values 1.03 | S. cerevisiae deletion strains, locus YNL224C, strain SQS1, hits give low values 1.02 | S. cerevisiae deletion strains, locus YNL233W, strain BNI4, hits give low values 1.01 | S. cerevisiae deletion strains, locus YNL248C, strain rpa49, hits give low values 1.01 | S. cerevisiae deletion strains, locus YNL250W, strain rad50, hits give low values 1.02 | S. cerevisiae deletion strains, locus YNL271C, strain bni1, hits give low values 1.02 | S. cerevisiae deletion strains, locus YNL298W, strain CLA4, hits give low values 1.01 | S. cerevisiae deletion strains, locus YNL307C, strain MCK1, hits give low values 1.02 | S. cerevisiae deletion strains, locus YNL322C, strain KRE1 (second series), hits give low values 1.01 | S. cerevisiae deletion strains, locus YNL322C, strain KRE1, hits give low values 1 and 0.981 | S. cerevisiae deletion strains, locus YNR049C, strain mso1, hits give low values 1.01 | S. cerevisiae deletion strains, locus YNR052C, strain pop2, hits give low values 1.02 | S. cerevisiae deletion strains, locus YOL006C, strain TOP1, hits give low values 1.04 | S. cerevisiae deletion strains, locus YOL012C, strain htz1 1.02 | S. cerevisiae deletion strains, locus YOL147C, strain pex11, hits give low values 1.01 | S. cerevisiae deletion strains, locus YOR001W, strain rrp6, hits give low values 0.998 | S. cerevisiae deletion strains, locus YOR061W, strain CKA2, hits give low values 1.01 | S. cerevisiae deletion strains, locus YOR069W, strain VPS5, hits give low values 1.01 | S. cerevisiae deletion strains, locus YOR070C, strain gyp1, hits give low values 1.01 | S. cerevisiae deletion strains, locus YOR080W, strain dia2, hits give low values 1.01 | S. cerevisiae deletion strains, locus YOR083W, strain WHI5 (second series), hits give low values 1.01 | S. cerevisiae deletion strains, locus YOR083W, strain WHI5, hits give low values 0.998 | S. cerevisiae deletion strains, locus YOR106W, strain vam3, hits give low values 1.02 | S. cerevisiae deletion strains, locus YOR136W, strain idh2, hits give low values 1.02 | S. cerevisiae deletion strains, locus YOR144C, strain elg1, hits give low values 1.01 | S. cerevisiae deletion strains, locus YOR184W, strain ser1, hits give low values 1.04 | S. cerevisiae deletion strains, locus YOR265W, strain rbl2, hits give low values 1.01 | S. cerevisiae deletion strains, locus YOR270C, strain vph1, hits give low values 1.06 | S. cerevisiae deletion strains, locus YOR290C, strain snf2, hits give low values 1.01 | S. cerevisiae deletion strains, locus YOR316C, strain cot1, hits give low values 1.02 | S. cerevisiae deletion strains, locus YPL051W, strain arl3, hits give low values 1.01 | S. cerevisiae deletion strains, locus YPL055C, strain LGE1, hits give low values 1.02 | S. cerevisiae deletion strains, locus YPL078C, strain atp4, hits give low values 1.01 | S. cerevisiae deletion strains, locus YPL106C, strain sse1, hits give low values 0.991 | S. cerevisiae deletion strains, locus YPL240C, strain hsp82, hits give low values 1.02 | S. cerevisiae deletion strains, locus YPL241C, strain CIN2, hits give low values 0.995 and 0.982 | S. cerevisiae deletion strains, locus YPR119W, strain clb2, hits give low values 1 | S. cerevisiae deletion strains, locus YPR141C, strain kar3, hits give low values 1.01 | S. cerevisiae deletion strains, locus YPR163C, strain tif3, hits give low values 1.02 | S. cerevisiae deletion strains, locus YPR167C, strain met16, hits give low values 1.02 | S. cerevisiae deletion strains, strain wtn01, hits give low values 1.02 | S. cerevisiae strains, strain wild type, hits give low values 1.01

Reference: PubChem BioAssay AID1159580 (chemical genetic matrix, 2015)
